Assay results: ChEMBL document CHEMBL1961873, “Compounds: GSK PKIS; Assays: Nanosyn kinase panel” (2012)

Key:
[1] = target: Serine/threonine-protein kinase pim-2 (Homo sapiens) (UniProt Q9P1W9); details: at 1 µM;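 further: each value is a mean of the inhibition measurements against the kinase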
[2] = target: Serine/threonine-protein kinase pim-3 (Homo sapiens) (UniProt Q86V86); details: at 0.1 µM
[3] = target: Serine/threonine-protein kinase pim-3 (Homo sapiens) (UniProt Q86V86); details: at 1 µM
[4] = target: T1, MAP kinase-activated protein kinase 5 (Homo sapiens) (UniProt Q8IW41); details: at 0.1 µM
T1 sequence (whole entry): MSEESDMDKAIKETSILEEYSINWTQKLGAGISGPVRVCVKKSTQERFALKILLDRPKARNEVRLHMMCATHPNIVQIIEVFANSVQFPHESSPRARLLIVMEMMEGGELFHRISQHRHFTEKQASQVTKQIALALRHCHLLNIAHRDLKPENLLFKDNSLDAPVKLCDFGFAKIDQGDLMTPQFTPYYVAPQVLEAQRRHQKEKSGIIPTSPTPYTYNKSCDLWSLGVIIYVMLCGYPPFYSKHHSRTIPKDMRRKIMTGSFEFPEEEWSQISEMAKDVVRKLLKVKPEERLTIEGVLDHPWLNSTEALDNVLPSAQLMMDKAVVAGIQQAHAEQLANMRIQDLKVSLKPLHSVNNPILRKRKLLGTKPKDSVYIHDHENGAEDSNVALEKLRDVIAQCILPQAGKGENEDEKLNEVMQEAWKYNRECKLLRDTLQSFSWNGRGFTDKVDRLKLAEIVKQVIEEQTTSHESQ

[5] = target: T1, MAP kinase-activated protein kinase 5 (Homo sapiens); details: at 1 µM
[6] = target: Serine/threonine-protein kinase SIK1 (Homo sapiens) (UniProt P57059); details: at 0.1 µM
Chain of Serine/threonine-protein kinase SIK1 (Homo sapiens) (P57059 whole entry): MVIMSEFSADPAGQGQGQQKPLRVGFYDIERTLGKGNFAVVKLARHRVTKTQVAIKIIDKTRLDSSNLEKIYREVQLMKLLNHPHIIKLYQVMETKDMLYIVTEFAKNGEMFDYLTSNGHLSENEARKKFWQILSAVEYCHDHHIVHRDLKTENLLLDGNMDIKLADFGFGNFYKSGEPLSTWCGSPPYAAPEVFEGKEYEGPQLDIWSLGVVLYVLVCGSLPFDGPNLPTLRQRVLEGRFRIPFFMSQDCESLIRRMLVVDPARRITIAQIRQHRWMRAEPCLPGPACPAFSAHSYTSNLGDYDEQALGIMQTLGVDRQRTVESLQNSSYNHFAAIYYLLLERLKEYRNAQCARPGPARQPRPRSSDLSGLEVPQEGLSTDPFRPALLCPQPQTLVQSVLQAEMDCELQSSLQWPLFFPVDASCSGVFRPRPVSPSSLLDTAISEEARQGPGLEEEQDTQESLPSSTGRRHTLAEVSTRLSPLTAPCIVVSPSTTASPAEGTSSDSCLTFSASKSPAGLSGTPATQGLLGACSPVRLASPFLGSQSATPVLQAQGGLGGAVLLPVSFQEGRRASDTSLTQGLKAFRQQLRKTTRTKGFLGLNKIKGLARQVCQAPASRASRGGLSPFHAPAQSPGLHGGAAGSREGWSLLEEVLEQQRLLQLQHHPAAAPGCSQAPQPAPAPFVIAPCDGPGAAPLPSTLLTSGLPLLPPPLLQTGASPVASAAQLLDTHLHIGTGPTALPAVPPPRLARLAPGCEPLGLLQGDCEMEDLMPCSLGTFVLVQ

[7] = target: Serine/threonine-protein kinase SIK1 (Homo sapiens) (UniProt P57059); details: at 1 µM
[8] = target: Serine/threonine-protein kinase SIK2 (Homo sapiens) (UniProt Q9H0K1); details: at 0.1 µM
Chain of Serine/threonine-protein kinase SIK2 (Homo sapiens) (Q9H0K1 whole entry, looked up): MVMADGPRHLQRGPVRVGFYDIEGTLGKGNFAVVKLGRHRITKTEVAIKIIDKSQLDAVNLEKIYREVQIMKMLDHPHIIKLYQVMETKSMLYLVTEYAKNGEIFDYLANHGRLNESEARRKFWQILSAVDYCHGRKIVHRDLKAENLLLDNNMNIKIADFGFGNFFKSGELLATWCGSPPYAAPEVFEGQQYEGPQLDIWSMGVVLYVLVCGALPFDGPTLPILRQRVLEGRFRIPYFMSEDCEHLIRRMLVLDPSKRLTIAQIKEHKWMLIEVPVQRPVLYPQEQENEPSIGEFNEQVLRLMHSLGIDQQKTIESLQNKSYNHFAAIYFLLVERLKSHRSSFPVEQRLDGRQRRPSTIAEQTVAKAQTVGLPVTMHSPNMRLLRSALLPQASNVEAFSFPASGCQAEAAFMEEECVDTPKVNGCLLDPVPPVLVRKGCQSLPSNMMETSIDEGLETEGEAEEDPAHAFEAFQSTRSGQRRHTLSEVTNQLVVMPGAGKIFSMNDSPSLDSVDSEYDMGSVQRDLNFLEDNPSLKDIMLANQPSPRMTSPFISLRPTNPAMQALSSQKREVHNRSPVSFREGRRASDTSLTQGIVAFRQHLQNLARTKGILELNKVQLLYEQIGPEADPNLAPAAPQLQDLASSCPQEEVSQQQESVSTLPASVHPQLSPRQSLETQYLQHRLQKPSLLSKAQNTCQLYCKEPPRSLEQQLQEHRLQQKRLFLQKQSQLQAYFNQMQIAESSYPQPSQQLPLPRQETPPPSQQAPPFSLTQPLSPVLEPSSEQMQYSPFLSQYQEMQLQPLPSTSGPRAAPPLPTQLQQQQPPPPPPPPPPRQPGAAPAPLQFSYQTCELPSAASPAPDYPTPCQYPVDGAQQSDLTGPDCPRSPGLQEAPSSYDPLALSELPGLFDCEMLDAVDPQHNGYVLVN

[9] = target: Serine/threonine-protein kinase SIK2 (Homo sapiens) (UniProt Q9H0K1); details: at 1 µM
[10] = target: T2, Serine/threonine-protein kinase TBK1 (Homo sapiens) (UniProt Q9UHD2); details: at 0.1 µM;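 further: values are the mean TBK1 inhibition, taken from the GSK PKIS screening data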
T2 sequence (whole entry): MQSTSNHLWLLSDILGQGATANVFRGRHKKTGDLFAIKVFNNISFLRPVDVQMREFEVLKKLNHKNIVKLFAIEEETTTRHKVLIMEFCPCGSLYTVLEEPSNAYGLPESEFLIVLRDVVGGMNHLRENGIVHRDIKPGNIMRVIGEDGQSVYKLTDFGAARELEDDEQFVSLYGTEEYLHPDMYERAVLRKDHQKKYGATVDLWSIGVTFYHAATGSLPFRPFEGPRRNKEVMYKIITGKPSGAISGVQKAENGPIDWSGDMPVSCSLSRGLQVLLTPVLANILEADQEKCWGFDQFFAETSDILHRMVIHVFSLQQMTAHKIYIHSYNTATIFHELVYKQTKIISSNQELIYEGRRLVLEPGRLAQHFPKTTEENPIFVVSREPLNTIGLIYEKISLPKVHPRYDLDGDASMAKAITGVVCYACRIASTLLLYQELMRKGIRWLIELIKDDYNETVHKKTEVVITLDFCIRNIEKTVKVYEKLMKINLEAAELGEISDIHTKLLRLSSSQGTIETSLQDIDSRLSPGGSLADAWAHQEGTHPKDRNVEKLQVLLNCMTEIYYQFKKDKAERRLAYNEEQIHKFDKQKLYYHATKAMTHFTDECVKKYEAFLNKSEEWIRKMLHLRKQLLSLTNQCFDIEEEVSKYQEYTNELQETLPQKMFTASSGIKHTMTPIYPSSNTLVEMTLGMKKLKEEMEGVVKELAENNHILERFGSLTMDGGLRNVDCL

Chain of Serine/threonine-protein kinase pim-2 (Homo sapiens) (Q9P1W9 whole entry, looked up): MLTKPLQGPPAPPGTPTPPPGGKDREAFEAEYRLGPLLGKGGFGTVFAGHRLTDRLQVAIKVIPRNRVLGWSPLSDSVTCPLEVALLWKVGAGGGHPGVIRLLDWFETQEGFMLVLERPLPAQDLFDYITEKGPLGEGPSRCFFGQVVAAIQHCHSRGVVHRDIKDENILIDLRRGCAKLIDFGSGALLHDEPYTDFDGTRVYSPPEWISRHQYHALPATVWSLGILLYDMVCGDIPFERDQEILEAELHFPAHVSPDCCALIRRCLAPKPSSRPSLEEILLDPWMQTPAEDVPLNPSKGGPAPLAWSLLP

| SMILES | inhibition [1] [%] | inhibition [2] [%] | inhibition [3] [%] | inhibition [4] [%] | inhibition [5] [%] | inhibition [6] [%] | inhibition [7] [%] | inhibition [8] [%] | inhibition [9] [%] | inhibition [10] [%] |
| --- | --- | --- | --- | --- | --- | --- | --- | --- | --- | --- |
| NCc1ccc(-c2nc(-c3ccc(Cl)c(O)c3)c(-c3ccncc3)[nH]2)cc1 | 1.13 | -1.17 | -0.73 | -0.17 | -1.34 | 0.32 | 3.96 | -0.81 | 8.19 | -1.21 |
| CCCN1CCC(Oc2cc(Nc3nc(Nc4cccc(F)c4C(N)=O)c4cc[nH]c4n3)c(OC)cc2Cl)CC1 | 2.68 | 1.54 | 10.5 | -0.3 | -0.07 | -0.37 | 2.28 | -0.16 | -0.62 | -0.35 |
| Nc1nc(-c2ccccn2)c(-c2ccc3ncccc3n2)s1 | 0.01 | 0.6 | 2.63 | 1.31 | 1.64 | 4.91 | 3.52 | 4.07 | 4.74 | 2.8 |
| Cc1cc(O)cc(C)c1/C=C/c1cncc(-c2nn[nH]n2)c1 | -2.91 | -1.97 | -0.67 | 1.58 | 1.02 | 56.2 | 94.7 | 6.01 | 53.7 | 1.57 |
| Cc1ccc(NC(=O)c2ccnc(N3CCCC3)c2)cc1-c1ccc(C(=O)NCC2CC2)cc1 | -1.68 | -0.52 | 1.15 | 1.02 | 1.69 | 1.07 | 8.28 | 0.28 | 8.6 | 6.98 |
| NS(=O)(=O)c1cccc(-c2ccc3c(NC(=O)C4CC4)n[nH]c3c2)c1 | 0.35 | -1.61 | 1.3 | -0.5 | 0.65 | -8.4 | -0.1 | -0.65 | -7.23 | 0.24 |
| CC(C)=Cc1cccc2c1/C(=N/Nc1ccc(S(N)(=O)=O)cc1)C(=O)N2 | 0.68 | 1.74 | 3.98 | 0.48 | 2.48 | 3.24 | 11.2 | 4.69 | 15.5 | 3.78 |
| NS(=O)(=O)c1ccc(N/N=C2\C(=O)Nc3ccc(C(=O)NCCc4c[nH]cn4)cc32)cc1 | 24.7 | 4.71 | 44.7 | 1.41 | 2.5 | 11.7 | 32.5 | 6.36 | 16.9 | 3.67 |
| CCc1cccc(NC(=O)Nc2ccc(Oc3ccc4nc(NC(=O)OC)[nH]c4c3)cc2)c1 | -0.24 | 1.1 | 3.52 | 0.32 | 0.96 | 2.06 | 2.27 | 1.99 | 0.48 | 0.31 |
| COc1ccc2cc(-c3c(-c4ccncc4)nc(-c4ccc([S+](C)[O-])cc4)n3C)ccc2c1 (centres undefined) | 0.99 | -1.77 | -3.85 | 0.94 | -0.4 | 2.62 | 1.89 | 0.52 | 5.27 | -2.09 |
| Nc1ncnc2occ(-c3ccc(NC(=O)Nc4cccc(C(F)(F)F)c4)cc3)c12 | 0.72 | 0.78 | 0.9 | 1.67 | 1.36 | -0.49 | 9.69 | 4.8 | 3.6 | 3.95 |
| CS(=O)(=O)CCNCc1ccc(-c2ccc3ncnc(Nc4ccc(OCc5ccccc5)c(Cl)c4)c3c2)o1 | 0.98 | 0.47 | 1.74 | 0.46 | 0.34 | 1.53 | 4.15 | -3.07 | -4.01 | 0.47 |
| Nc1ncnc2occ(-c3ccc(NC(=O)Nc4cc(C(F)(F)F)cc(C(F)(F)F)c4)cc3)c12 | 0.27 | -1.29 | -2.53 | 0.61 | 0.59 | 1.96 | 2.47 | 3.48 | 4.42 | -0.65 |
| Cn1cc(C=C2C(=O)Nc3cccnc32)c2ccccc21 | 3.47 | 0.47 | 11.5 | 0.25 | 1.48 | -0.28 | 9.48 | 2.86 | 4.37 | 2.42 |
| [O-][S+]1CCN(Cc2ccc(-c3ccc4ncnc(Nc5ccc(OCc6ccccc6)c(F)c5)c4c3)o2)CC1 | 0.23 | -1.55 | -1.98 | 0.41 | -0.19 | 3.06 | 3.96 | 3.09 | 5.38 | 1.1 |
| COC(=O)Nc1nc2cc(Oc3cccc(NC(=O)Nc4cc(C(F)(F)F)ccc4F)c3)ccc2[nH]1 | 0.76 | 0.14 | 0.51 | -0.26 | -2.14 | 0.37 | 2.51 | -0.54 | 3.76 | – |
| CNC(=O)c1cncc(/C=C/c2c(Cl)cccc2Cl)c1 | -0.92 | 1.26 | 7.42 | 1.11 | 1.46 | 11.9 | 50.9 | 2.71 | 17.3 | 2.82 |
| COc1cc2c(cc1Nc1nc(N3CCc4ccccc43)c3cc[nH]c3n1)N(C(=O)CN(C)C)CC2 | 0.38 | -0.4 | -1.08 | 0.04 | -1.65 | 3.24 | 7.48 | 2.51 | -3.15 | 0.22 |
| COc1cc2ncn(-c3cc(OCc4ccccc4C(F)(F)F)c(C(N)=O)s3)c2cc1OC | -2.85 | -0.3 | 5.54 | 1.22 | 2.23 | 9.96 | 56.6 | 5.82 | 35.4 | 3.59 |
